# Shown is part of a subset that was picked to be rich in hits.
# Ba CapD inh: inhibitors of Bacillus anthracis CapD enzyme; AID 492967; purified CapD enzyme, fluorescence intensity read-out; hits give low values; 140,000 tested, 0.23% active; z-score (no concentration beside the values); in the data active means z-score mostly below about -2.9, no sharp cut-off; inactive means mostly above about -1.9
# Active calls of the source: *; i = inactive.
SMILES,Ba CapD inh
CCOc1cc2c(cc1OCC)C1C(C(=O)N3CCCC3)c3ccccc3C(=O)N1CC2 (centres undefined),0.45
O=C1NC(=O)N(c2ccccc2)C(=O)/C1=C/C=C/c1ccco1,-1.1
CCOc1ccc(CC2=NCCc3cc(OCC)c(OCC)cc32)cc1OCC,-0.35
CC(=O)N1c2ccccc2C(=O)C1Sc1nc(C)cc(-c2ccccc2)n1 (centres undefined),-0.7
COC(=O)Cc1nc(Nc2ccc(OC)cc2OC)c2c(C)c(C)sc2n1,-0.25
CSC(SC)=C(C#N)C(=O)c1ccccc1Cl,-4.7*
O=C1CC2(CCCC2)C(=O)N1c1ccc(S(=O)(=O)N2CCc3ccccc3C2)cc1Cl,-0.36
Cc1ccc(S(=O)(=O)n2nnc3cc(Cl)ccc32)cc1C,-0.29
CCCNC(=O)CCC(=O)N(CCOC)C1CCN(C)CC1,-0.27
Cc1ccc(OC(=O)OCSc2nn[nH]n2)cc1,-7.1*
CCC1CCCCN1C(=O)CSc1nnc(-c2ccc(Cl)cc2)o1 (centres undefined),-4.8*
CC(C)NC(=O)c1ccc(-n2cc(-c3ccnc4ccccc34)cn2)cc1,16
CC(=O)Oc1ccc(-c2ccc(C(=O)O)cc2)cc1,-3.2
CC(=O)Nc1ccc(N/C(C)=C/C(=O)c2cccnc2)cc1,-4.1*
O=C(O)c1ccc(NC(=O)c2ccc3c(c2)C(=O)N(Cc2ccco2)C3=O)cc1,-7.6*
COc1ccccc1/C=C(\C(=O)NCc1ccc(C)cc1)c1ccccc1,0.25
COc1cccc(/C=C2/CC(C(C)(C)C)C/C(=C\c3cccc(OC)c3OC)C2=O)c1OC (centres undefined),-9.2*
Fc1cccc(Cl)c1CSCc1c(F)cccc1Cl,0.22
Cc1cc(/C=C2\C(=O)NC(=S)N(c3ccc(F)cc3)C2=O)c(C)n1-c1ccccc1,-0.46
CCOC(=O)C1=C(C)NC2=C(C(=O)C(C(=O)OC)C(C)C2)C1c1ccccc1 (centres undefined),-0.43
C/C(=N\O)C(=O)c1ccc(-c2ccccc2F)cc1,0.69
O=c1[nH]c(O)c(/C=N/Nc2ccccc2)c(=O)[nH]1,-1.3
COc1ccc(C(=O)NC2=C(C)N(C)N(c3ccccc3)C2)cc1,i
O=C1/C(=C\c2ccsc2)CC/C1=C/c1ccsc1,-0.21
CCCn1c(CCC(=O)N2CCc3ccccc32)nc2cccnc21,0.22
SMILES,Ba CapD inh
CCC(=O)Nc1ncnc2sc3c(c12)CCCC3,-0.07
N#Cc1cc(C(F)(F)F)ccc1Sc1ccc(Br)cc1,-0.33
Cc1c(C)c2c(c(C)c1OCc1ccccc1)C(CO)C(C)(C)O2 (centres undefined),-0.95
CCOC(=O)C1CCN(C(=O)C2c3ccccc3C(=O)N3CCc4ccccc4C23)CC1 (centres undefined),-0.41
CN1C(=O)/C(=c2/[nH][nH]c(=O)/c2=C\C=C\c2ccccc2)C(=O)c2ccccc21,-5.2*
Cc1cc(/C=C2\C(=O)NC(=S)N(c3cccc(Cl)c3)C2=O)c(C)n1-c1cc(C(=O)O)cc(C(=O)O)c1,-5.9*
CC(=O)Nc1sccc1C(=O)O,0.89
COc1ccc(C2C3=C(CC(C)(C)CC3=O)NC3=C2C(=O)CC(C)(C)C3)cc1,1.1
CCCNC(=O)c1ccc(C)c(NC(=O)C2=CSCCO2)c1,0.005
Cc1nn(S(=O)(=O)c2ccccc2)c(C)c1Oc1ccc(Cl)cc1,0.63
CCc1ccc(C2=CC(=O)C=CC2=O)cc1,-0.42
COc1cccc2c1OC1(C=C2)c2ccccc2-c2ccccc2N1C (centres undefined),0.05
Cc1csc(NC(=O)CSCC(=O)O)c1-c1nc2ccccc2s1,-2.4*
CN(C)/C=C/C(=N)SCc1c(F)cccc1Cl,-3.8*
CC1CCN(c2cc(N(C)CCO)c([N+](=O)[O-])c3nonc23)CC1,-2.9
Cc1ccc(OCC(=O)O)c(C)c1,-0.085
CS(=O)(=O)CCSc1ncccc1C(=O)Sc1ccc(Cl)cc1Cl,-0.22
COc1ccc(N2C(=O)CCC(C(=O)N3CCCCC3)C2c2ccc(OC)c(OC)c2)cc1 (centres undefined),-0.57
CCOC(=O)c1c[nH]c2c(F)ccc(F)c2c1=O,2.8
CCC1CCCCN1C(=O)CSc1ccc(Cl)cc1 (centres undefined),-0.29
CC1=NN(c2ccccc2)C(=O)C1,-0.89
COc1ccc(N/C(C)=C/C(=O)c2ccccc2)cc1,-1.1
O=c1[nH]c2c(s1)C(c1ccccc1)C1C3CCC(C3)C1S2 (centres undefined),-0.12
COc1cc(NS(=O)(=O)c2ccc3c(c2)CCN3C(=O)CCC(=O)O)c(C(=O)O)cc1OC,-4.3*
CC1(C)OC(=O)C(=Cc2ccc(-c3ccccc3)o2)C(=O)O1,0.36
SMILES,Ba CapD inh
CCn1c(=S)[nH]c2sc3c(c2c1=O)CCC3,-0.84
O=C(NC1CCCCC1)c1cc(-c2ccco2)on1,-4*
O=[N+]([O-])c1ccc(N=Nc2c(O)n(-c3ccccc3)c3ccccc23)cc1,-0.28
Cc1ccc(Sc2ccc(C(=O)O)cc2NC=O)cc1,0.1
CSC1=N/C(=C/c2cccs2)C(=O)N1,-4*
COC(=O)C(C(=O)OC)C(Nc1ccccc1)c1ccccc1 (centres undefined),-7.1*
CCOC(=O)c1coc2c(F)c(F)c(F)cc2c1=O,-12*
CN1C(=O)c2ccccc2Sc2ccc(NC(=O)NCCCN3CCOCC3)cc21,-0.57
CC(C)(C)NC(=O)c1ccc2c(c1)C(=O)N(Cc1ccco1)C2=O,0.37
O=C(c1cccs1)N1CCSC1=S,-4.8*
O=C(CSc1ncn[nH]1)c1ccc(F)cc1,-1
CCC(C(=O)O)N1C(=O)/C(=C/c2ccccc2)SC1=S (centres undefined),-2.1
Cc1ccccc1C(=O)Nc1c(C(=O)N2CCOCC2)oc2ccccc12,-1.4
Cc1cccc(CC(=O)N2CC(C)OC(C)C2)c1 (centres undefined),0.94
N=C(N)SCc1c(Cl)cccc1Cl,0.32
C/C(=C\C(=O)c1ccc(C)o1)Nc1ccc(Nc2ccccc2)cc1,-2
COc1cc(C(=O)NNC(=O)c2sc3ccccc3c2Cl)cc(OC)c1OC,-0.91
CC1CCCC(C)N1C(=O)COc1ccc(Br)cc1 (centres undefined),-0.73
Cc1ccc(/C(C#N)=C/c2ccc3c(c2)OCO3)cc1,1.8
Nc1cc(CCCC(=O)O)sc1CCCC(=O)O,-10*
CCCN(CCC)C(=O)Cn1c(=O)n(CCC(=O)NCCc2ccccc2)c(=O)c2ccccc21,0.53
Cn1cccc1/C=C1\CS/C(=C\c2cccn2C)C1=O,-0.27
COc1ccc([S+]2CCCCC2)cc1,-4.9*
COc1ccc2nc(N3CCCCC3)c(/C=C3\N=C(c4ccccc4)OC3=O)cc2c1,-0.33
CCOC(=O)c1c(C)noc1N,-0.02
SMILES,Ba CapD inh
CC(C)(C)c1cc2nc(C(F)(F)F)cc(N3CCN(S(=O)(=O)c4ccc(F)cc4F)CC3)n2n1,19
COC(=O)c1ccccc1NC(=O)c1cc(-c2ccco2)on1,0.52
CCOC(=O)c1sc2ncnc(NCc3ccccc3OC)c2c1C,3
O=C(COC(=O)c1ccccc1O)c1cccs1,-0.39
COc1ccc(/C=C2/CC(C(C)(C)C)C/C(=C\c3ccc(OC)cc3OC)C2=O)c(OC)c1 (centres undefined),0.63
CCCNC(=O)c1cc(-c2ccco2)on1,-4.7*
O=C1NC(=S)NC(=O)C1=Cc1ccc(OCc2ccc(C(=O)O)cc2)c(Br)c1,-5*
COC(=O)c1ccc(N2CCCC2)c(NS(=O)(=O)c2ccc(C)cc2)c1,-0.48
CN1C(=O)NC(=O)/C(=C\C=C\c2ccco2)C1=O,-0.49
O=C(N/N=C/c1ccc(Br)cc1)c1ccc([N+](=O)[O-])o1,-1.5
O=C(c1cccs1)N1CCCCC1,0.45
O=C(NC(NC1CCCCC1)(C(F)(F)F)C(F)(F)F)c1ccccc1,-0.04
CCOC(=O)c1nn(-c2ccc(Cl)cc2)c(=O)c2c(N)scc12,-1.3
c1ccc(CN2CCN(Cc3ccncc3)CC2)cc1,0.55
Cc1ccc(-c2nn[nH]n2)cc1,0.3
O=C(Oc1ccc2oc(=O)sc2c1)c1cccc(Cl)c1,0.97
O=C(N/N=C/c1ccccc1C(=O)O)c1ccc([N+](=O)[O-])o1,-2

# Assay outcomes: PubChem, ICCB-Longwood Screening Facility, Harvard Medical School
